Experimental data: article PMC5540273 (PLoS ONE, 2017)

How the values were obtained:
Settings in all cases: concentration: 1 μM, replicates: in singlicate; n = 1
[1] = system: T1, ASK2
T1 construct: gene MAP3K6

[2] = system: AURKA
[3] = system: AURKB
[4] = system: AURKC
[5] = system: AXL
[6] = system: T2, BIKE
T2 construct: gene BMP2K

[7] = system: BLK
[8] = system: BMPR1A
[9] = system: BMPR1B
[10] = system: BMPR2
[11] = system: BMX
[12] = system: BRAF
[13] = system: T3, BRK
T3 construct: gene PTK6

[14] = system: BRSK1
[15] = system: BRSK2
[16] = system: BTK
[17] = system: BUB1
[18] = system: CAMK1B
[19] = system: CAMK1D
[20] = system: CAMK1G
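Note: KINOMEscan kinase panel screen.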

Compound	%Inh [1] [%]	%Inh [2] [%]	%Inh [3] [%]	%Inh [4] [%]	%Inh [5] [%]	%Inh [6] [%]	%Inh [7] [%]	%Inh [8] [%]	%Inh [9] [%]	%Inh [10] [%]	%Inh [11] [%]	%Inh [12] [%]	%Inh [13] [%]	%Inh [14] [%]	%Inh [15] [%]	%Inh [16] [%]	%Inh [17] [%]	%Inh [18] [%]	%Inh [19] [%]	%Inh [20] [%]
CCCCc1nn2ncccc2c1-c1ccnc(Nc2ccc(N3CCN(C)CC3)cc2)n1 [GW684941]	16	96.7	80	82	69	69	81	0	91	0	53	86	69	3	0	57	93.3	25	0	0
Nc1ncc(-c2cccnc2)c2scc(-c3ccc4c(c3)CCN4C(=O)Cc3ccccc3)c12 [GSK683281]	10	25	70	70	89	16	82	6	0	3	20	0	68	27	0	0	0	0	22	21
Cl.c1ccc(-c2ccc3c(Nc4ccc5[nH]ccc5c4)ccnc3c2)nc1 [GW440138]	0	8	0	1	0	2	70	0	5	26	5	0	28	0	0	0	64	11	0	0
CN1CCN(Cc2cccc(-c3ccc4c(Nc5ccc(Oc6ccccc6)cc5)ccnc4c3)c2)CC1 [GW578342]	0	6	0	9	17	1	94.8	0	0	8	20	0	90.2	0	1	90.8	35	10	7	0
Cc1ccc(C(=O)Nc2ccc(Nc3ccnc4cc(-c5nccs5)ccc34)cc2O)cc1.Cl [GW494702]	0	100	91.3	61	9	9	97	0	0	12	18	1	38	0	0	100	35	8	0	15
O=C(Nc1cccc(-c2nn3ccccc3c2-c2ccnc(Nc3cccc(C(F)(F)F)c3)n2)c1)c1c(F)cccc1F [GSK292658]	2	2	0	49	12	0	94	0	0	22	52	43	41	0	0	50	45	33	0	0
O=c1[nH]cc(-c2ccc(N3CCOCC3)cc2)c2sc(-c3cn[nH]c3)cc12 [GSK2276055]	13	28	21	21	0	28	0	1	0	24	11	35	0	0	0	0	0	5	29	12
CC(=O)Nc1nc2cnc(Nc3cc(NC(=O)c4cccc(C5(C#N)CC5)c4Cl)ccc3C)nc2s1	0	0	26	0	0	0	45	0	0	2	1	99.4	30	10	0	0	0	0	30	0
COc1cccc(NC(=O)NC2CCN(c3ccnc(Nc4cc(OC)c(OC)c(OC)c4)n3)C2)c1 (centres unmarked) [GSK1379763]	11	75	55	89	13	78	0	0	0	8	2	5	0	0	0	0	18	35	4	17
Cl.NC(=O)c1cccc(Nc2nccc(Nc3ccc(Oc4c(Cl)cccc4Cl)c(Cl)c3)n2)c1 [GW659009]	0	0	17	43	5	56	45	100	0	0	0	6	76	0	0	36	17	0	2	0
Cl.c1ccc(-c2ccc3c(Nc4ccc5[nH]ncc5c4)ccnc3c2)nc1 [GW440137]	19	1	3	22	4	18	40	0	31	0	0	7	20	0	2	0	47	36	18	5
CN1CCN(CCCNc2nccc(-c3c(-c4ccc(F)cc4)nn4cc(C(F)(F)F)ccc34)n2)CC1 [GW621581]	0	0	11	0	10	11	50	0	0	0	0	41	9	2	1	0	26	5	11	0
COc1cc(Nc2nccc(-c3c(-c4cccc(NC(=O)c5c(F)cccc5F)c4)nn4ccccc34)n2)cc(OC)c1OC [GSK323521]	4	48	90.6	15	80	21	44	0	0	11	7	9	57	8	13	1	3	0	21	31
Nc1ncnc2c1nc(-c1ccccc1)n2-c1ccccc1 [SKF-97293]	29	24	47	0	14	4	0	8	17	46	15	6	1	15	27	0	46	6	8	0
COc1ccc(Nc2nccc(NCCNC(=O)c3cc4ccccc4s3)n2)cc1 [GSK1379896]	0	16	0	17	14	4	23	0	0	0	17	0	1	6	0	0	9	39	6	0
c1ccc(Oc2ccc(Nc3ccnc4cc(-c5ccc(CNCCN6CCOCC6)o5)ccc34)cc2)nc1 [GW567145]	0	22	71	9	0	0	86	0	0	14	20	0	85	0	0	86	54	0	2	0
Oc1cc(Nc2ccnc3cc(I)ccc23)ccc1F [GW552771]	4	0	8	8	3	5	80	56	99.9	6	15	79	28	11	0	7	57	37	8	0
NCCCC(NC(=O)c1cc(Br)c(-c2ccnc3[nH]ccc23)s1)c1ccccc1.O=C(O)C(F)(F)F.O=C(O)C(F)(F)F (centres unmarked) [GSK1287544]	0	74	56	95.7	74	97.9	0	0	0	21	7	0	3	28	0	0	21	10	18	0
Cc1cccc(NC(=O)Nc2ccc(Oc3ncnc4ccn(C)c34)cc2)c1	0	0	94.9	85	44	10	0	0	0	0	0	0	0	0	0	91.6	0	14	6	0
c1ccc(-c2n[nH]cc2Nc2ccnc3ccccc23)nc1 [GW694077]	1	15	45	78	0	100	28	0	3	47	6	0	0	0	0	0	88	49	30	9

Compound	%Inh [1] [%]	%Inh [2] [%]	%Inh [3] [%]	%Inh [4] [%]	%Inh [5] [%]	%Inh [6] [%]	%Inh [7] [%]	%Inh [8] [%]	%Inh [9] [%]	%Inh [10] [%]	%Inh [11] [%]	%Inh [12] [%]	%Inh [13] [%]	%Inh [14] [%]	%Inh [15] [%]	%Inh [16] [%]	%Inh [17] [%]	%Inh [18] [%]	%Inh [19] [%]	%Inh [20] [%]
COC(=O)Nc1nc2cc(Oc3ccc(NC(=O)Nc4cc(C(F)(F)F)ccc4F)cn3)ccc2[nH]1.Cl.Cl [GW681170]	0	78	40	52	98.3	1	31	0	0	10	5	73	0	0	0	0	3	28	12	44
COc1cc(Nc2nccc(N3CCC(NC(=O)Nc4cccc(C(C)=O)c4)C3)n2)cc(OC)c1OC (centres unmarked) [GSK1379753]	0	83	57	77	0	74	9	0	0	9	1	0	8	5	0	0	31	0	20	0
CCn1c(-c2nonc2N)nc2c(C#CC(C)(C)O)nc(OC[C@H](N)c3ccccc3)cc21 [GSK943949]	0	37	0	4	13	19	0	0	9	1	2	42	0	0	50	0	13	0	10	0
COc1ccc(Nc2nccc(N3CCC(NC(=O)Nc4cccc(OC)c4)C3)n2)cc1 (centres unmarked) [GSK1379742]	13	0	53	10	0	13	37	0	0	12	0	2	10	4	0	0	29	17	0	0
Cl.Cl.NCC(NCc1ccc(-c2ccnc3[nH]ccc23)s1)c1ccccc1 (centres unmarked) [GSK1321565]	0	47	79	97.2	95.1	100	0	0	0	3	8	0	0	0	0	0	64	59	17	11
c1ccc(-c2cnc3nccnn23)cc1 [AH20685]	0	0	13	0	0	0	37	0	0	0	0	33	22	0	0	6	0	0	0	0
O=C(NC1CCN(c2ccnc(Nc3ccc(F)cc3)n2)C1)c1cc2ccccc2s1 (centres unmarked) [GSK1379716]	9	4	24	53	19	26	62	0	0	0	22	0	25	18	9	0	64	9	17	0
FC(F)(F)c1ccc(/C=C/c2cncnc2Nc2ccc3[nH]c(Cc4ccccc4)nc3c2)cc1 [GW709199]	0	0	5	0	0	0	3	4	0	0	0	0	11	3	8	19	0	0	5	0
CN(C)S(=O)(=O)c1cc(-c2ccc3nccc(-c4cccc(S(N)(=O)=O)c4)c3c2)cnc1N [GSK1669921]	5	8	0	17	10	22	18	0	0	3	21	30	11	12	0	0	0	0	25	7
Cc1ccc(F)c(C(=O)Nc2cccc(-c3nn4ccccc4c3-c3ccnc(Nc4cccc(F)c4)n3)c2)c1F [GSK361061]	27	29	4	59	56	35	91.3	10	0	8	48	68	74	12	0	0	42	0	18	12
O=C(Nc1cccc(Oc2ccc3nc(NC(=O)C4CC4)cn3n2)c1)c1ccccc1C(F)(F)F	0	89	92.8	77	75	79	25	0	0	0	0	65	0	6	0	16	0	0	3	0
COc1cc(Nc2nccc(-c3c(-c4cccc(NC(=O)c5c(F)cccc5F)c4)nn4ncccc34)n2)cc(OC)c1OC [GSK327238]	8	99.1	92.5	70	91.3	7	99.6	3	0	0	91.4	96	97.6	0	40	94	54	0	13	3
O=C(Nc1cccc(-c2nn3ncccc3c2-c2ccnc(Nc3ccccc3)n2)c1)c1c(F)cccc1F [GSK198271]	6	65	32	64	100	16	97.5	0	0	0	89	90.9	94.5	4	0	99.4	32	9	25	11
CSc1cccc2c(-c3ccncn3)c(-c3ccc(F)cc3)nn12 [GW514786]	29	8	15	7	11	8	19	10	0	11	14	13	9	14	0	11	89	0	7	0
COc1ccc(-c2coc3ccc(-c4nnc(SCc5ccc(OC)c(C(F)(F)F)c5)o4)cc23)cc1	0	21	11	7	11	0	7	20	13	14	29	0	0	0	13	0	0	8	14	3
Cc1ccc(C)c(NC(=O)NC2CCN(c3ccnc(Nc4ccc(F)cc4)n3)C2)c1 (centres unmarked) [GSK1379720]	0	0	48	76	0	23	24	0	0	21	0	0	21	0	0	0	49	0	6	11
Cc1cccc(Nc2nc(N[C@H]3CCNC3)ncc2C(N)=O)c1.Cl [GSK2197149]	3	0	0	58	24	96.9	69	0	0	0	16	4	7	0	0	0	44	68	55	8
COc1cccc(C(=O)Nc2cccc(Oc3ccc4nc(NC(=O)C5CC5)cn4n3)c2)c1	0	55	81	74	65	18	95.3	10	13	0	77	96.5	21	4	0	9	0	0	17	21
Cl.Cl.NCC(C(=O)Nc1cc(Br)c(-c2ccnc3[nH]ccc23)s1)c1ccccc1 (centres unmarked) [GSK1269851]	26	81	9	53	57	99.8	0	78	0	30	12	1	7	6	0	0	59	24	0	0
Cn1cc(-c2ccc3c(c2)CCN3C(=O)Cc2cccc(Cl)c2)c2c(N)ncnc21 [GSK2606590]	19	23	89	65	96.3	18	69	0	0	4	4	11	56	7	0	0	0	0	32	25
